Source: PubChem BioAssay
Activity calls are given as the source filed them. The rule behind the calls is not given here.

What follows are compounds tested against Pantothenate synthetase (Mycobacterium tuberculosis (strain ATCC 25618 / H37Rv)) (UniProt P9WIL5) (assay: Recombinant Mtb pantothenate synthetase (PanC) inhibitors, coupled enzyme, confirmatory (AID 375;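 note: 0% = full reaction with vehicle and 100% = no enzyme background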)). Conditions: coupled enzyme assay; at 10 µM, active compounds read high.
Pantothenate synthetase (Mycobacterium tuberculosis (strain ATCC 25618 / H37Rv)), sequence (P9WIL5 whole entry, looked up): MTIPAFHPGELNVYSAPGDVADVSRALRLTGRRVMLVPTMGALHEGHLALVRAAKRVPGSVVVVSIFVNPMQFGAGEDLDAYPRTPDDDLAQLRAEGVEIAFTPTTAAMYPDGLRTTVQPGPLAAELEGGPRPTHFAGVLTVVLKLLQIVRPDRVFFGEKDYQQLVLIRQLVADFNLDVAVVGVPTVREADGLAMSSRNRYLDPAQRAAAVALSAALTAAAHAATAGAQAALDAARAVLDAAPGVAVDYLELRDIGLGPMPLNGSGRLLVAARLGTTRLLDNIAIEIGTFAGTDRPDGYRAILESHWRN
In the case of `CCOc1cccc2cc(C(=O)N3CCN(C/C=C/c4ccccc4)CC3)c(=O)oc12`, the inhibition is reported as 0% (inactive).
`Fc1ccc(C(c2ccc(F)cc2)N2CCN(C/C=C/c3ccccc3)CC2)cc1` was tested, and the inhibition was 0% (inactive).
With `CCOC(=O)c1cc2n(n1)C(C(F)(F)C(F)(F)F)CC(C)N2` (stereo not given) the inhibition was 1% (inactive).
For `OC(CCN1CCCC1)(c1ccccc1)C1CCCCC1` (stereo not given), the inhibition was 1% (inactive).
For `CC(=O)c1cccc(NC(=O)CCNS(=O)(=O)c2cccc3nsnc23)c1`, the inhibition was 0% (inactive).
`N#CCCN1CCN(S(=O)(=O)c2ccc(S(=O)(=O)NC3CCCCC3)cc2)CC1` was tested, and the inhibition was 0% (inactive).
In the case of `N#C/C(C(=O)c1ccccc1)=C1/CCCN1`, the inhibition is reported as 3% (inactive).
In the case of `Cc1ccc(-n2c3c(cc(C(=O)NCCCN4CCOCC4)c2=O)C(=O)CC(C)(C)C3)cc1`, the inhibition is reported as 0% (inactive).
With `CC(=O)C(Sc1ncnc2c1nnn2-c1ccc(F)cc1)C(=O)N(C)C` (stereo not given) the inhibition was 0% (inactive).
With `CCOC(=O)N1CCC(N(CCCOC)C(=O)Nc2ccc(CC)cc2)CC1` the inhibition was 0% (inactive).
For `COc1ccc(-c2cc(N3CCCC3)n3ncnc3n2)cc1`, the inhibition was 9% (inactive).
In the case of `Cn1c(C(=O)NCCCN2CCN(c3ccc(F)cc3)CC2)cc2c(=O)n(C)c3ccccc3c21`, the inhibition is reported as 0% (inactive).
With `CCOC(=O)c1[nH]c(C)c(C(=O)N2CCN(c3ccc(F)cc3)CC2)c1C` the inhibition was 0% (inactive).
For `CC1(C)COCN1S(=O)(=O)c1ccc(C(=O)Nc2nnc(-c3ccc(Cl)s3)o2)cc1`, the inhibition was 4% (inactive).
With `CNC(=O)OC(C)CNS(=O)(=O)c1ccc(C)cc1` (stereo not given) the inhibition was 0% (inactive).
In the case of `CC1(C)Cc2ccccc2C(N)=C1C#N`, the inhibition is reported as 5% (inactive).
`CC(=O)Nc1ccc(NC(=O)Cn2cc3c(n2)CCC(C)C3)cc1` (stereo not given) was tested, and the inhibition was 3% (inactive).
With `CCC(C)n1ncn(-c2ccc(N3CCN(c4ccc(OCC5COC(Cn6cncn6)(c6ccc(Cl)cc6Cl)O5)cc4)CC3)cc2)c1=O` (stereo not given) the inhibition was 8% (inactive).
In the case of `C=CCn1c(SCC(=O)c2ccc(OC)cc2)nnc1C(C)NC(=O)c1cccs1` (stereo not given), the inhibition is reported as 0% (inactive).
With `c1ccc2c(-c3nc(C4CCCCC4)no3)cc(-c3ccncc3)nc2c1` the inhibition was 1% (inactive).
`OCc1nc2ccccc2n1CCCOc1ccccc1` was tested, and the inhibition was 0% (inactive).
For `CN(C)CCN1C(=O)C(O)=C(C(=O)c2cc3ccccc3o2)C1c1ccc(N(C)C)cc1` (stereo not given), the inhibition was 0% (inactive).
In the case of `CC(C)CCNC(=O)NC(=O)CSc1nnc(-c2ccccc2F)n1N`, the inhibition is reported as 0% (inactive).
With `CCc1c(C)c2ccc(OCC(=O)OC)cc2oc1=O` the inhibition was 0% (inactive).
With `Cn1c(Cc2csc(N)n2)nnc1SCC(=O)NCc1ccccc1` the inhibition was 3% (inactive).
With `Cc1nnc(SCC(=O)N2c3ccccc3CC2C)s1` (stereo not given) the inhibition was 0% (inactive).
With `COc1cc2nc(N3CCN(C(=O)C4COc5ccccc5O4)CC3)nc(N)c2cc1OC` (stereo not given) the inhibition was 3% (inactive).
For `c1cncc(-c2nnc3sc(-c4ccco4)nn23)c1`, the inhibition was 0% (inactive).
In the case of `O=C(C1CCCN(S(=O)(=O)c2cccc3nonc23)C1)N1CCC(Cc2ccccc2)CC1` (stereo not given), the inhibition is reported as 3% (inactive).
With `Cc1c(C#N)sc2nc(-c3ccccc3)nc(N3CCCC3)c12` the inhibition was 0% (inactive).
In the case of `N#CCc1nc2c3c4c(sc3ncn2n1)CCCC4`, the inhibition is reported as 7% (inactive).
For `O=C(NCCO)c1cccc2c1C(=O)c1ccccc1-2`, the inhibition was 11% (inactive).
In the case of `Nc1ccc(-c2ccc(N)cc2C(F)(F)F)c(C(F)(F)F)c1`, the inhibition is reported as 0% (inactive).
For `COc1cc(C(=O)Nc2ccc3c(c2)C(=O)N(CCC(=O)O)C3=O)cc(OC)c1OC`, the inhibition was 0% (inactive).
For `Cc1ccc(C)c(N2C(=O)CN=C2Nc2ccccc2Cl)c1`, the inhibition was 4% (inactive).
For `COc1ccccc1NC(=O)CSc1nnc(-c2ccncc2)n1CC1CCCO1` (stereo not given), the inhibition was 0% (inactive).
With `COc1ccc(OC)c(S(=O)(=O)Nc2ccc(C(N)=O)cc2)c1` the inhibition was 0% (inactive).
`COC(=O)CNC(=O)c1c(C)cc(=O)oc1C` was tested, and the inhibition was 3% (inactive).
With `COc1cc(C(=O)Nc2cc(Cl)ccc2C)c(-n2cnnn2)cc1OC` the inhibition was 9% (inactive).
In the case of `CC(=O)Nc1c(I)c(NC(C)=O)c(I)c(C(=O)O)c1I`, the inhibition is reported as 1% (inactive).
